# Assay outcomes: PubChem, National Center for Advancing Translational Sciences (NCATS)
# HT1080-NT tox: kills 2HG-producing HT-1080-NT fibrosarcoma cells | HT-1080-NT fibrosarcoma viability, CellTiter-Glo ATP luminescence, 48 h | Potency, µM (titrated, usually from 46.1 µM), hits mostly cytotoxic | hit rate 1.6% among 360,000 | AID 686970;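 note: NT is the 2HG producing partner of a matched IDH1 knockdown line; nearly all actives have a fitted effect of over 55% in size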
#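 Compounds were tested in concentration-response format on HT-1080-NT cells for 48 hours at 37 degrees C. Cell viability came from CellTiter-Glo luminescence; curves were classified by r2, response magnitude and activity.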
# TDP1 cell noCPT: qHTS for Inhibitors of human tyrosyl-DNA phosphodiesterase 1 (TDP1): qHTS in cells in absence of CPT; Potency, µM (titrated, usually from 46.2 µM), usual class: inhibitors; hit rate 15% among 420,000; DT40 Tdp1-/- hTDP1 cells, no CPT, ATP luminescence, 48 h; note: nearly all actives have a fitted effect of over 55% in size
#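 Chicken DT40 Tdp1-/- cells complemented with human TDP1, screened without camptothecin (DMSO vehicle only), 400 cells/well. Compounds pin-transferred, cells incubated at 37 °C for at least 48 hr. Growth read as ATP-dependent luminescence (CellTiter-Glo, 30 min at RT).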
# IL1B secr inh: inflammasome signaling inhibition, IL-1 beta readout | THP-1 LPS/ATP IL-1B secretion, AlphaLISA, 16 h; hits give low values | activity change, % at 57.5 µM | hit rate 4.7% among 360,000 | AID 743279; in the data active = activity change below about -50%; inconclusive = mostly about -30% to -49%
#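 THP-1 cells pretreated 1 hr with compounds (up to 57.5 uM final), then stimulated with LPS (250 ng/mL final) plus ATP (1.25 mM final); secreted IL-1B measured by AlphaLISA after 16 hr, decreased signal indicating inhibition.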
# HT1080 IDH1KD tx: HT-1080 IDH1 knockdown cell toxicity (counter line); HT-1080 IDH1 knockdown viability, ATP luminescence, 48 h; Potency, µM (titrated, usually from 46.1 µM), actives largely listed as cytotoxic; hit rate 2% among 360,000; AID 686971
#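 Assay cells: HT-1080 with IDH1 knockdown, 750 per well, RPMI/5% FBS. Exposure: 48 h at 37 °C following 2 h pre-incubation. Read: CellTiter-Glo luminescence; fitted concentration-response, curve class assigned.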
# TDP1 cell CPT: DT40-hTDP1 cell growth loss with CPT. Potency, µM (titrated, usually from 46.2 µM), actives largely listed as inhibitors. chicken DT40 Tdp1-/-;hTDP1 cells + 20 nM CPT, ATP luminescence, 48 h. AID 686979. hit rate 12% among 420,000; note: nearly all actives have a fitted effect of over 55% in size
#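 Chicken DT40 Tdp1-/- cells stably complemented with human TDP1 were seeded at 400 cells/well in medium containing 20 nM camptothecin, exposed to pin-transferred compounds, and grown at 37 °C for at least 48 hr. Viability was read as ATP luminescence.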
# Hits are given with their value; . = inactive; ? = inconclusive; / = not tested or not shown; [ ] = remark or other dose. A selection: hits, their analogues and other compounds. The true share with any hit is near 19%. Unless noted, calls come from the whole dose curve; as a rule, active = well fitted curve in the direction sought with a large enough effect; inconclusive = small, poorly fitted or top-dose-only effect, or another doubt; inactive = no such curve, though single readings can be large; an effect the other way counts as inactive or inconclusive.
SMILES,HT1080-NT tox,TDP1 cell noCPT,IL1B secr inh,HT1080 IDH1KD tx,TDP1 cell CPT
CCCCC(=O)NC(c1cccs1)c1cc(Cl)c2cccnc2c1O (stereo not drawn),?,2.6µM,.,?,3.7µM
COc1ccc(NC(=O)COC(=O)Cn2cnc3ccccc3c2=O)c(OC)c1,.,.,.,.,.
Cc1ccc(NC(=S)N(CCN(C)C)C(C)c2ccco2)c(C)c1 (stereo not drawn),?,?,.,.,?
Cc1cc(OCc2cc(C(=O)N(C)C(C)c3ccccn3)no2)cc(C)c1Cl (stereo not drawn),.,?,.,.,18µM
CCCCCCn1c(COc2ccccc2F)nnc1SCC(=O)N1c2ccccc2NC(=O)C1(C)C,.[9.24 µM],16µM,-57,?,23µM
OC(CN1CCOCC1)Cn1c2ccccc2c2ccccc21 (stereo not drawn),.,?,.,.,.
CCc1ccc(NC(=O)CSc2nc3n[nH]c(C)c3c(=N)n2-c2cccc(OC)c2)cc1,?,25.9µM,.,11.2µM,18.4µM
Cc1cc(CN2C(=O)c3ccccc3C2=O)cc(N2CCOCC2)c1,.,.,.,.,.
CNC(=O)c1[nH]cnc1C(=O)N[C@@H](C)C(=O)OC(C)(C)C,.,.,.,.,.
CCCCN(C)C(=S)Nc1ccc2nc3n(c(=O)c2c1)CCCCC3,.,.,.,.,.
CC1CN(CCCCOc2ccc(Cl)c3ccccc23)CC(C)O1 (stereo not drawn),21µM,10µM,?,?,?
Cc1cccc(C)c1NC(=O)/C(C#N)=C/c1cccs1,.,?,.,.,12µM
CCCCNC(=O)c1cc(C)nn1-c1ccccc1,.,.,.,.,.
N=c1c2c(ncn1CCCO)Oc1cc(O)ccc1C2c1ccccc1 (stereo not drawn),.,.,.,.,.
Cc1ccc(C(C(=O)NC2CCCC2)N(C(=O)Cc2cccs2)c2ccc(C)c(C)c2)o1 (stereo not drawn),.,22.4µM,-74.0,?,?
O=C(CNC(=O)c1ccco1)Nc1ccc(F)cc1,.,?,.,.,?
CC1CCc2[nH]c3ccc(C(=O)N4CCCC(C(F)(F)F)C4)cc3c2C1 (stereo not drawn),.,16µM,-62,.,?
O=C1SC(SCc2ccccc2)=N/C1=C\c1ccco1,.[9.24 µM],.,.,?,.
COCCNc1nc(-c2ccccc2CO)c2sc(-c3ccccc3)cc2n1,?,1.8µM,.,0.92µM,1.3µM
CC(C)(C)[C@H]1C=C(C(N)=O)O[C@@H](OCc2ccc(CO)cc2)C1,.,.,.,.,.
O=C(c1ccc(CNS(=O)(=O)c2ccc(Br)cc2)cc1)N1CCCCCC1,.,?,.,.,23.1µM
Cc1ccc(Nc2c(C(C)C)c(C)c(C#N)c3nc4ccccc4n23)cc1,/,14.6µM,/,/,18.4µM
O=C(CSc1nnc2ccccn12)NNC(=O)c1cccc(Cl)c1,.,.,.,.,.
CC(=O)c1ccc(NC(=S)N2CCC(Cc3ccccc3)CC2)cc1,.,?,-79,.,.
Nc1nc(CN2CCC(Cc3ccccc3)CC2)nc(Nc2ccccc2)n1,.,23µM,?,.,18µM
SMILES,HT1080-NT tox,TDP1 cell noCPT,IL1B secr inh,HT1080 IDH1KD tx,TDP1 cell CPT
O=C1CC(Sc2cccs2)C(=O)N1c1ccccc1 (stereo not drawn),.,3.7µM,.,.,3.7µM
Cn1c(=O)c2sccc2n2c(CCCC(=O)N3CCCCC3)nnc12,.,.,.,.,.
COc1ccccc1C(=O)NNC(=O)C1CC=CCC1 (stereo not drawn),.,.,.,.,.
CN(C)CCCNC(=O)c1ccc(-c2nc(-c3ccc(Cl)cc3)cs2)cc1,.,21µM,-97,?,16µM
NC(Cc1c[nH]c2ccccc12)C(=O)NCc1ccccc1 (stereo not drawn),.,?,.,.,.
COc1cc2ccc(-c3ccc4ccccc4n3)cc2cc1OC,.,6.51µM,.,.,?
COCCCNc1ccn2nc(-c3ccccc3)cc2n1,.,.,.,.,.
COc1ccc(Nc2nc(-c3cccnc3)cs2)c(OC)c1,.,?,?,.,?
COc1cccc(-c2csc(NC(=O)Nc3ccccc3)n2)c1,?,2.3µM,.,.,7.3µM
